Assay outcomes deposited in PubChem BioAssay by National Center for Advancing Translational Sciences (NCATS).
Rows were chosen to be rich in hits. Some 21% of all compounds tested hit in one or more screens of this group.
Pf growth 96h: P. falciparum growth inhibition at 96 hour, primary screen for plastid delayed-death inhibitors | P. falciparum luciferase reporter growth, 96 h | Potency, µM (doses to about 28.7 µM), for the others: at the top dose activity change, negative = inhibition, usual class: inhibitors | 6.9% of 320,000 active; further: potency means the concentration at half of the fitted maximal effect; on the % scale 0 is the no-effect control and ±100 the full control effect
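Two-generation exposure (96 h) targets delayed-death phenotype. Reporter parasites carrying integrated firefly luciferase, in red cells at 2% hematocrit and 0.05% parasitemia final, kept at 37 C, 5% CO2; luminescence loss indicates inhibition.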
Sm TGR block: S. mansoni TGR enzyme inhibition; Potency, µM (top dose mostly 114 µM), without a hit: top-dose activity change, negative = inhibition, hits mostly inhibitors; Q962Y6; purified TGR, DTNB reduction, TNB absorbance 405 nm; 3% of 360,000 active; AID 485364; further: potency means the concentration at half of the fitted maximal effect; on the % scale 0 is the no-effect control and ±100 the full control effect; nearly all actives have a fitted effect of over 60% in size
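TGR 20 nM + NADPH 100 uM (dispensed conc.), cpd preinc 15 min RT; start with NADPH (500 uM addition) then DTNB (15 mM addition). Kinetic TNB absorbance, 405 nm filter. Four-parameter Hill fit across titration.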
CHX counter: affects cycloheximide protein synthesis inhibition readout, counter-screen; 12% of 300,000 active; max response, %; cell reporter, cycloheximide protein synthesis inhibition counterscreen; in the data active means max response mostly above about 13%, no sharp cut-off; inactive means mostly below about 14%; further: read at 38.3 µM for the half of the compounds with a filed dose; 0% is about no effect
Pf growth 48h: inhibits P. falciparum growth in the first generation, 48 h. 5.9% of 310,000 active. AID 504832. P. falciparum luciferase growth in erythrocytes, 48 h. Potency, µM (series often up to 28.7 µM), inactives show at the top dose activity change, negative = inhibition, hits mostly inhibitors; further: potency means the concentration at half of the fitted maximal effect; on the % scale 0 is the no-effect control and ±100 the full control effect
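Growth was read as firefly luciferase luminescence after a 48 h, 37 C, 5% CO2 exposure of compounds to reporter-bearing P. falciparum cultures (0.1% parasitemia, 2% hematocrit final) in Albumax-supplemented RPMI 1640.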
NS1 function inh: influenza NS1 inhibition | 0.4% of 270,000 active | Potency, µM (titrated, usually from 46.1 µM), without a hit: top-dose activity, positive = more growth; calls by dose curve; further: potency means the concentration at half of the fitted maximal effect; actives are rising curves; nearly all actives have a fitted effect of over 50% in size
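In this qHTS, NS1 from influenza A is expressed in budding yeast, where it slows growth. Cells are switched from glucose to 2% galactose medium (pH 6.0, -URA), treated with compound, and growth recovery is read at OD600.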
Shiga toxin inh: Shiga toxin inhibition | Vero cells, Shiga toxin protein synthesis inhibition reporter | inhibition, % at 38.7 µM | 9.2% of 290,000 active | AID 2315; in the data active means inhibition mostly above about 28%, no sharp cut-off; inactive means mostly below about 43%; further: 0% is about no effect
Numbers without * were called inactive; [ ] = dose if it differs, or a comment. Unless noted, the call rests on the fitted dose curve; in most records, active means well fitted curve in the direction sought with a large enough effect; inconclusive means small, poorly fitted or top-dose-only effect, or another doubt; inactive means no such curve, though single readings can be large; an effect the other way counts as inactive or inconclusive.

How did Cc1cc(C(=O)C(=O)Nc2nnc(C(C)C)s2)c(C)n1-c1ccccc1 do in these assays?
Sm TGR block: 2%

What do the screens show for `Cn1c(C(O)c2ccc3c(c2)OCO3)nc2ccccc21` (centres undefined)?
Pf growth 96h: 105%; Sm TGR block: -14%; CHX counter: -2; Pf growth 48h: -2%; NS1 function inh: -9%; Shiga toxin inh: -2

What do the screens show for `Cc1sc(NC(=O)C2CSC3(C)CCC(=O)N23)nc1-c1ccc(F)cc1` (centres undefined)?
Pf growth 96h: inconclusive; Sm TGR block: 7%; CHX counter: 1; Pf growth 48h: inconclusive; NS1 function inh: 1%; Shiga toxin inh: -10

Results for COc1ccc(Nc2oc(-c3ccc(F)cc3)nc2C#N)cc1 ?
Pf growth 96h: 49%; Sm TGR block: 2%; CHX counter: 35*; Pf growth 48h: 72%; NS1 function inh: -1%; Shiga toxin inh: 73*

How did CCOC(=O)C(=O)N1CCN(c2nc(-c3ccc(Cl)cc3)cs2)CC1 do in these assays?
Pf growth 96h: 4.7µM*; Sm TGR block: 8%; CHX counter: -4; Pf growth 48h: 13%; NS1 function inh: -48%

How did CN(C)c1ccc(C(=O)Nc2nc3c(s2)CCCC3)cc1 do in these assays?
Pf growth 96h: -93%; Sm TGR block: -6%; CHX counter: 45*; Pf growth 48h: -39%; NS1 function inh: -31%; Shiga toxin inh: 21*

How did Cc1ccc2c(c1)-c1c(cnn1CC(=O)N1CCN(c3cc(C)ccc3C)CC1)CO2 do in these assays?
Sm TGR block: 15%

Results for CN1CCc2c(sc3c2c(=O)n(-c2cccc(Cl)c2)c2nncn32)C1 ?
NS1 function inh: -2%

Results for S=C1NC2(CCCC2)Nc2ccccc21 ?
Pf growth 96h: -19%; Sm TGR block: 0%; CHX counter: 38*; Pf growth 48h: 22%; NS1 function inh: 7%; Shiga toxin inh: 103*

What do the screens show for `O=C1CCCN1CCC(=O)N1CCCC(CO)(Cc2ccccc2)C1` (centres undefined)?
Pf growth 96h: inconclusive; Sm TGR block: 0%; CHX counter: 55*; Pf growth 48h: 24%; NS1 function inh: -12%; Shiga toxin inh: 74*

What do the screens show for `NS(=O)(=O)c1ccc(CNC(=S)NC2CCCCC2)cc1`?
Pf growth 96h: 9%; Sm TGR block: -5%; CHX counter: 1; Pf growth 48h: 3%; NS1 function inh: 0%; Shiga toxin inh: -16

What do the screens show for `CC(C)NC(=S)N/N=C/c1ccc2c(c1)OCCO2`?
Pf growth 96h: 21%; Sm TGR block: -26%; CHX counter: 49*; Pf growth 48h: 16%; NS1 function inh: 3%; Shiga toxin inh: 53*

How did CCC(Sc1nc2ccccc2c2nc(-c3ccccc3)nn12)C(=O)Nc1cccc(OC)c1 (centres undefined) do in these assays?
Sm TGR block: 2%

How did CC(/C=N/NC(=O)c1ccncc1)=C\c1ccccc1 do in these assays?
Pf growth 96h: 33%; Sm TGR block: -3%; CHX counter: 23*; Pf growth 48h: inconclusive; NS1 function inh: -11%; Shiga toxin inh: 52*

What do the screens show for `Cc1cc(NC(=O)C(C)SCC(=O)N(C)CC(=O)Nc2ccccc2Br)no1` (centres undefined)?
Pf growth 96h: 63%; Sm TGR block: 14%; Pf growth 48h: -1%

Results for Cc1ccc(/C=C2/NC(=O)N(Cc3ccc(Br)cc3)C2=O)o1 ?
Pf growth 96h: -25%; Sm TGR block: 50µM*; CHX counter: -5; Pf growth 48h: -17%; NS1 function inh: -44%; Shiga toxin inh: 1

Results for COc1ccc(Br)cc1CNC(=O)c1cc2ccccn2n1 ?
Sm TGR block: 8%

How did CC1CN(c2nc3c(c(=O)n(Cc4ccc(Cl)c(Cl)c4)c(=O)n3C)n2C)CC(C)O1 (centres undefined) do in these assays?
Sm TGR block: 6%; CHX counter: -2; Pf growth 48h: 6.6µM*; NS1 function inh: -118%; Shiga toxin inh: -22
